The source of these data is the supplement of paper PMC8007513.

The assay concerns Trichoderma virens ATCC 9645. Description: growth yield (OD600) with compound + IPBC relative to untreated control; higher = less growth inhibition. The following applies: compound concentration: 100 uM, IPBC concentration: 200 ng/ml. A digest of the protocol: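 Plates were read for OD600 at 40 h and 72 h after Trichoderma virens ATCC 9645 spores (15,000 spores ml^−1 in potato dextrose broth) were grown at 30 °C with library compounds at 100 μM final, with or without a biocide at 200 ng ml^−1. Growth is stated relative to the control with neither agent, as the mean of duplicate screens.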

The structures appear in SMILES notation. Counter-ions that a name gives are not always drawn. ± gives the standard error. The whole screen tested about 1,300 compounds, of which about 130 (10%) showed an effect of 50% or more. The sample holds strong results, similar compounds and a random draw of the others, so the mix is not that of the screen.

As to `CCCCCCC[N+](CC)(CC)CCCCc1ccc(Cl)cc1` [Clofilium tosylate] + CCCCNC(=O)OCC#CI [3-iodo-2-propynyl butylcarbamate (IPBC)], the growth yield reads like this: (40 h) 13.5 ± 5.9%; (72 h) 74.46 ± 0.42%.

On to `N[C@@H]1C[C@H]1c1ccccc1` [Tranylcypromine hydrochloride] + CCCCNC(=O)OCC#CI [3-iodo-2-propynyl butylcarbamate (IPBC)], for which the growth yield is, setting by setting: (40 h) 99.6 ± 1.8%; (72 h) 104 ± 3.7%.

Take `N=C(N)N1CCc2ccccc2C1` [Debrisoquin sulfate] + CCCCNC(=O)OCC#CI [3-iodo-2-propynyl butylcarbamate (IPBC)]: the growth yield came out at 92.3 ± 15% (40 h) and 96.9 ± 8% (72 h).

Consider `COc1ccc2cc([C@@H](C)C(=O)O)ccc2c1` [(R) -Naproxen sodium salt] + CCCCNC(=O)OCC#CI [3-iodo-2-propynyl butylcarbamate (IPBC)], for which the growth yield runs as follows: (40 h) 67.7 ± 2.2%; (72 h) 81.5 ± 3.5%.

In the case of `COc1ccc2cc([C@H](C)C(=O)O)ccc2c1` [(S)-Naproxen] + CCCCNC(=O)OCC#CI [3-iodo-2-propynyl butylcarbamate (IPBC)], the growth yield by setting is: (40 h) 61.3 ± 1.9%; (72 h) 78.6 ± 1.1%.

With `COc1ccc2cc(CCC(C)=O)ccc2c1` [Nabumetone] + CCCCNC(=O)OCC#CI [3-iodo-2-propynyl butylcarbamate (IPBC)], the growth yield (40 h) stood at 39.7 ± 1.6% and the growth yield (72 h) worked out at 67.1 ± 1.5%.

In the case of `c1ccc2c(c1)Nc1ccccc1S2` [Phenothiazine] + CCCCNC(=O)OCC#CI [3-iodo-2-propynyl butylcarbamate (IPBC)], the growth yield reads like this: (40 h) 34.8 ± 2.7%; (72 h) 51.3 ± 1.6%.

As to `CC(C)(C#N)c1cc(Cn2cncn2)cc(C(C)(C)C#N)c1` [Anastrozole] + CCCCNC(=O)OCC#CI [3-iodo-2-propynyl butylcarbamate (IPBC)], the growth yield is, setting by setting: (40 h) 105 ± 3.8%; (72 h) 98.9 ± 2.2%.

`CN(C)c1ccc(O)c2c1C[C@H]1C[C@H]3[C@H](N(C)C)C(O)=C(C(N)=O)C(=O)[C@@]3(O)C(O)=C1C2=O` [Minocycline hydrochloride] + CCCCNC(=O)OCC#CI [3-iodo-2-propynyl butylcarbamate (IPBC)]: the growth yield runs as follows: (40 h) 58.1 ± 2.2%; (72 h) 84.6 ± 4.7%.

On to `COc1ccc(OC)c(C(O)C(C)N)c1` (centres undefined) [Methoxamine hydrochloride] + CCCCNC(=O)OCC#CI [3-iodo-2-propynyl butylcarbamate (IPBC)], for which the growth yield came out at 87.4 ± 7.3% (40 h) and 92.4 ± 5.3% (72 h).

As to `COc1ccc(C(=O)N2CCCC2=O)cc1` [Aniracetam] + CCCCNC(=O)OCC#CI [3-iodo-2-propynyl butylcarbamate (IPBC)], the growth yield (40 h) was determined as 83.7 ± 4.3% and the growth yield (72 h) worked out at 87.3 ± 3.1%.

On to `O=C1Nc2ccc(Cl)cc2[C@@](C#CC2CC2)(C(F)(F)F)O1` [Efavirenz] + CCCCNC(=O)OCC#CI [3-iodo-2-propynyl butylcarbamate (IPBC)], for which the growth yield is, setting by setting: (40 h) 39.4 ± 2.9%; (72 h) 73.1 ± 8.1%.
